# Bioassay records from PubChem.
# NPC1 promoter act = activates the NPC1 promoter. 2.4% of 320,000 active. Potency, µM (top dose mostly 9.22 µM), without a hit: top-dose activation, usual class: activators. AID 485313. Huh7 NPC1 promoter luciferase reporter, 24 h; note: % of control where 0% means no effect; nearly all actives have a fitted effect of over 60% in size
#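 Stable NPC1-promoter luciferase Huh7 line; cpd (DMSO) 24 h, 37 °C, 5% CO2; Amplite luciferase reagent 10 min RT; luminescence readout. qHTS format.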
# Rab9 promoter act = activators of Rab9 promoter. Huh7 Rab9 promoter-luciferase reporter, luminescence, 24 h. 2.8% of 320,000 active. Potency, µM (doses to about 9.22 µM), without a hit: at the highest dose activation, negative = inhibition, actives largely listed as activators; note: % of control where 0% means no effect; nearly all actives have a fitted effect of over 60% in size
#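 Promoter activation is measured as luciferase luminescence in Huh7 cells stably transfected with a Rab9 promoter–luciferase construct, following 24 h compound exposure at 37 °C and 10 min reagent incubation at ambient temperature.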
# FLuc counter = firefly luciferase modulation, counter-screen for miR-21 project; P08659; purified FLuc, Km substrates, luminescence inhibition; Potency, µM (titrated, usually from 57.5 µM), for inactives: at the highest dose activity change, negative = inhibition, most hits filed as inhibitors; 6.9% of 360,000 active; AID 588342;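 note: plate controls were vehicle for no effect and reference inhibitor for full effect; nearly all actives have a fitted effect of over 55% in size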
# Target sequence (P08659 whole entry, looked up): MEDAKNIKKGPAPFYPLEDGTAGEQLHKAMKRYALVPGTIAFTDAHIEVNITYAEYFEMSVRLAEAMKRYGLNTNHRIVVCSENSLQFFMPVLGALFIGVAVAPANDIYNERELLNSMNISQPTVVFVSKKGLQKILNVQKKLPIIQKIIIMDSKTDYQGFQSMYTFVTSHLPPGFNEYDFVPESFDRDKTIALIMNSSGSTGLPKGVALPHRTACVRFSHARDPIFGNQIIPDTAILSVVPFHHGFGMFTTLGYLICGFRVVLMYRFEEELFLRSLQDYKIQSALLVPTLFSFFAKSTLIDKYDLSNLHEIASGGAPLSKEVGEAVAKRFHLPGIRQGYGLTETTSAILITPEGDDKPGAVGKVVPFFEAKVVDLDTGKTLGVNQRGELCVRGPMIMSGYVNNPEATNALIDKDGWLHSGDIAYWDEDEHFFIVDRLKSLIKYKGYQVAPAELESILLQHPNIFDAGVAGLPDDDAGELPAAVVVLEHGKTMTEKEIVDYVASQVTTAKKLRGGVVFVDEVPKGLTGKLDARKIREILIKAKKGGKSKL
#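 Purified P. pyralis luciferase, 10 nM final, with Km-level 10 uM D-luciferin and 10 uM ATP in 50 mM Tris acetate pH 7.5, 10 mM Mg acetate, 0.01% Tween-20, 0.05% BSA; 6-point qHTS titration about 60 µM downward; luminescence read.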
# SMN2 splice enh = enhancers of SMN2 splice variant expression; HEK293 SMN2-luciferase splicing reporter, luminescence, 30-36 h; 2.8% of 210,000 active; Potency, µM (top dose mostly 46.1 µM), for the others: at the top dose activity change, positive = activation, most hits filed as activators; note: % of control where 0% means no effect; nearly all actives have a fitted effect of over 55% in size
#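 qHTS luciferase splicing reporter: luminescence rises when SMN2 exon 7 is included in transfected HEK293 cells. Compound exposure lasted 30-36 h at 37C, with 4.5 mM final sodium butyrate as control, followed by a ONE-Glo read.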
# ELG1 genotoxic = induces genotoxicity in HEK293T cells with luciferase-tagged ELG1; HEK293T ELG1-luciferase reporter, luminescence, 16 h; 1.3% of 330,000 active; Potency, µM (top dose mostly 46 µM), inactives show at the highest dose activity change, positive = activation, usual class: activators; AID 504466; note: % of control where 0% means no effect; nearly all actives have a fitted effect of over 60% in size
#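 After overnight (16 hr) compound treatment at 37 °C, ELG1-luciferase HEK293T cells were lysed with ONE-Glo; luminescence quantified 30 min later at room temperature.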
# ELG1 DNA repair = blocks ELG1-dependent DNA repair in HEK293T cells; HEK293T ELG1-luciferase reporter, luminescence, 16 h; DNA damage induced by 5-fluorouridine; Potency, µM (highest dose often 46.1 µM), without a hit: at the top dose activity change, negative = inhibition, hits mostly inhibitors; 2.3% of 330,000 active; note: % is set by controls: 0 for no effect and ±100 for the full control effect; nearly all actives have a fitted effect of over 55% in size
#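 Quantitative HTS, concentration-response format. 2,000 cells/well co-treated with 5-fluorouridine and compound, 16 hr in 5% CO2 at 37 °C; ONE-Glo luminescence read after 30 min.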
# * marks the source's active call; other numbers are inactive results; ? = inconclusive; · = no result given; [ ] = dose if it differs, or a comment. Most compounds without a hit are left out; they make up all but 9.3% or so of the library. Calls come from the whole dose curve; as a rule, active = well fitted curve in the direction sought with a large enough effect; inconclusive = small, poorly fitted or top-dose-only effect, or another doubt; inactive = no such curve, though single readings can be large; an effect the other way counts as inactive or inconclusive. Potency is the fitted concentration of half-maximal effect.
SMILES,NPC1 promoter act,Rab9 promoter act,FLuc counter,SMN2 splice enh,ELG1 genotoxic,ELG1 DNA repair
CN(C)c1ccc(/C=N/NC(=O)c2ccnn2C)cc1,2.5µM*,0.5µM*,5.4µM*,·,?,?
CCCc1ccc2oc(C(=O)N(Cc3ccncc3)CC3CCCO3)c(C)c2c1 (configuration not stated),1%,6%,-18%,·,0%,?
Cc1ccc(-n2ncc3c(SCC(N)=O)ncnc32)cc1C,4µM*,3.2µM*,5.4µM*,·,?,?
CC(=O)Nc1ccc(S(=O)(=O)N2CCN(CCN3CCOCC3)CC2)cc1Cl,-1%,6%,0%,·,0%,4%
C/C(=N\Nc1nccnc1Cl)c1ccc(Cl)c(Cl)c1,18%,18%,21µM*,·,7%,0%
Cc1cccc(-c2nc3ccccc3c(=O)[nH]2)c1,2.8µM*,3.2µM*,11µM*,·,?,?
Cc1ccc(C2=NNC3(CCOC(C)(C)C3)S2)cc1 (configuration not stated),10%,-4%,?,4%,18%,?
CCOc1ccc(Nc2cc(C)nc3nc(Cc4ccc(Cl)cc4)nn23)cc1,·,·,2%,-6%,·,·
CC(C)C(=O)O/N=C1\CCS(=O)(=O)c2sccc21,-9%,2%,3%,-8%,2%,13%
CS(=O)(=O)Nc1ccc(C(=O)NCCc2ccccc2)cc1,?,2µM*,?,11µM*,?,?
COc1ccc(S(=O)(=O)N(C)C)cc1NCC(=O)Nc1cccc(C#N)c1,-7%,0%,6%,-8%,-5%,-17%
N/C(=N\OC(=O)COc1cc(Cl)c(Cl)cc1Cl)c1ccccn1,0.79µM*,1.1µM*,2.4µM*,11µM*,?,?
Cc1cc(C)c(S(=O)(=O)N2CCN(C3CC(=O)N(c4ccccc4Cl)C3=O)CC2)c(C)c1 (configuration not stated),·,·,·,·,1%,-19%
C/C(=N/NC(=O)c1cc2ccccc2cc1O)C1C(=O)c2ccccc2C1=O,22%,?,17µM*,?,?,?
COc1cccc2sc(N)nc12,-3%,-7%,1%,11%,1%,18%
Cc1ccc(-n2ncc3c(NCCCc4ccccc4)ncnc32)cc1C,·,·,-10%,·,·,·
Cc1ccc2nc(-c3ccc(NC(=O)COc4ccccc4)cc3)sc2c1,·,·,3µM*,1.3µM*,·,·
Cc1ccc(CNc2nc3ccc(Cl)cc3n3cnnc23)cc1,·,·,0%,?,·,·
COc1ccc(OC)c(NC(=O)c2cn(C)c(=O)c3cc(OC)c(OC)cc23)c1,0%,-6%,-3%,?,-2%,21µM*
CC(=O)CC(c1ccccc1)S(=O)(=O)c1ccc(C)cc1 (configuration not stated),-5%,2%,0%,5%,4%,5%
CC(=O)Nc1ccc(S(=O)(=O)NCC2CCC(C(=O)NCCN(CC(C)C)CC(C)C)CC2)cc1 (configuration not stated),·,·,-3%,·,·,·
Cc1ccsc1C1NC(=O)c2c(sc3c2CCCC3)N1 (configuration not stated),?,?,17µM*,16µM*,?,?
CC(C)C(=O)Nc1nc2ccc(S(C)(=O)=O)cc2s1,14%,18%,?,27%,-2%,19%
O=C(N/N=C\c1cc([N+](=O)[O-])ccc1N1CCOCC1)c1ccccn1,-2%,-5%,3%,-11%,10%,12%
CCN(CC)c1ccc2cc(S(=O)(=O)c3ccc(C)cc3)c(=O)oc2c1,-1%,-2%,-8%,7%,-1%,-9%
SMILES,NPC1 promoter act,Rab9 promoter act,FLuc counter,SMN2 splice enh,ELG1 genotoxic,ELG1 DNA repair
COc1ccc(CNC(=O)c2cc(Nc3ccccc3C)nc3ccccc23)cc1,·,·,?,-3%,·,·
Oc1ccccc1N=Cc1c(O)ccc2ccccc12,-3%,2%,13µM*,·,0%,-4%
NC(N)=N/N=C/c1cc([N+](=O)[O-])ccc1O,0%,-1%,-2%,-5%,2%,11%
O=C(c1ccc(S(=O)(=O)N2CCCC2)cc1)N1CCC(CN2C(=O)c3cccc4cccc(c34)C2=O)CC1,-7%,-9%,-2%,·,-18%,10µM*
COc1cccc(CNC(=O)C(Cc2ccccc2)NS(=O)(=O)c2ccc3c(c2)CCN3C(C)=O)c1 (configuration not stated),·,·,3%,-9%,·,·
Cc1ccc(-c2cn(-c3cccc(Cl)c3)c(S(=O)(=O)CC(=O)Nc3cccc(C)c3)n2)cc1,·,·,-13%,16µM*,·,·
CCc1c(C(=O)Nc2ccc(C)c(C)c2)[nH]c(C)c1C(C)=O,?,3.2µM*,15µM*,·,?,?
CN(C)c1ccc(C2(c3ccc(N(C)C)cc3)OC(=O)c3cc(N)ccc32)cc1,-1%,-7%[1.84 µM],1%,·,-3%,-3%
CCN(CC)c1ccc(/C=N/NC(=O)c2ccc3c(c2)OCCO3)cc1,15%,0%,7.6µM*,·,4%,?
Cc1ccc(/C=c2/sc3nnc(-c4ccccc4Cl)n3c2=O)o1,1%,0%,15µM*,13%,-3%,3%
COc1ccc2c(C)nc(Nc3nc(-c4ccccc4)cc(=O)[nH]3)nc2c1,-34%,-46%,-18%,·,7%,4.1µM*
O=C(CNC(=O)c1cccc(F)c1)N/N=C/C=C/c1ccccc1,-1%,-2%,-2%,-25%,0%,13%
COc1ccc(CNC(=O)CCn2nc(C)c3c(C)n(-c4ccccc4)nc3c2=O)cc1OC,·,·,4%,·,·,·
CCN1CCN(C(=O)c2nn(-c3ccc(C)cc3)c(=O)c3c2c2ccccc2n3C)CC1,6%,1%,4%,25µM*,7%,18%
Cc1cc(C)c(C(=O)C(C)OC(=O)c2ccc(Cl)nc2)cc1C (configuration not stated),-2%,-4%,5%,·,-5%,8%
CCNC(=O)COC(=O)C1C(C(=O)OCC)=C(C)NC(C)=C1C(=O)OCC,-3%,-3%,0%,19%,-1%,-7%
Cc1cc(C)n2c(Nc3ccccc3)c(-c3ccccc3)nc2n1,·,·,-10%,-1%,·,·
COc1ccc(OC)c(NC(=O)c2ccc3c(c2)OCO3)c1,15%,13%,21µM*,·,8%,?
CC(C)(C)C1CCc2c(C(=O)NNC(=O)CCC(=O)O)csc2C1 (configuration not stated),-2%,1%,27µM*,-1%,1%,-8%
COc1ccc(CNC(=O)CN(C)S(=O)(=O)c2ccc3nc(C)sc3c2)cc1,·,·,-2%,-4%,·,·
COc1cc(C)ccc1OCCOc1ccccc1Cl,?,?,19µM*,5%,?,?
O=C(CSc1nnc(-c2cccs2)o1)c1cccs1,1.6µM*,2.8µM*,9.5µM*,-2%,?,?
Cc1cc(OCC(=O)N2CCOCC2)ccc1NC(=O)c1ccccc1C,20%,·,7.6µM*,·,?,?
CCOC(=O)c1cccc(Nc2nc(C(=O)OCC)nc3ccccc23)c1,·,·,1%,·,·,·
Cc1ccc(-c2noc(CN(C(=O)CCCCCN3C(=O)c4ccccc4C3=O)C(C)C)n2)cc1,-3%,0%,-1%,-34%,-11%,18µM*
